The source made the active and inactive calls.

Assay [1] can be described thus: small molecules captured by biotinylated probe aFSTL3 – biochemical, small-molecule microarray, fluorescence 635/667, stem cell growth factor project, primary screen (AID 1064).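 Note: measures binding of the biotinylated anti-FSTL3 antibody to printed compounds.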 To be noted: higher = more signal.
Assay [2] in a line: binders from COS7 lysate, DM2A8 probe, primary screen, torsin A project, cell lysate, small-molecule microarray, fluorescence 635/667 (AID 1065). To be noted: higher = more signal, COS7 lysate expressing mutant human TOR1A.
The nature of assay [3]: small molecules captured by biotinylated probe aFGF2 – biochemical, small-molecule microarray, fluorescence 635/667, stem cell growth factor project, primary screen (AID 1067).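 Note: measures binding of biotinylated aFGF2 protein to printed compounds on slides; z-score merges feature fluorescence and signal-to-noise across triplicate slides.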 To be noted: higher = more signal.
Assay [4] can be described thus: small molecules captured by biotinylated probe aFGF10 – biochemical, small-molecule microarray, fluorescence 635/667, stem cell growth factor project, primary screen (AID 1071).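 Note: score merges 667 nm spot intensity and signal to noise from triplicate slides.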 The following applies: higher = more signal.
The target of assay [5] is Neurogenic locus notch homolog protein 2 (Homo sapiens) (UniProt Q04721). Description: small molecules binding Notch2 protein – biochemical, small-molecule microarray, 635 nm fluorescence, stem cell growth factors, primary screen (AID 1073). The following applies: higher = more signal.
In assay [6] the target is Pro-neuregulin-1, membrane-bound isoform (Homo sapiens) (UniProt Q02297). Kind of assay: small molecules binding neuregulin-1 protein – biochemical, small-molecule microarray, fluorescence 635/667, psychiatric disease protein project, primary screen (AID 1075).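 Note: score combines 667 nm spot fluorescence with signal to noise.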 To be noted: NRG1 binding, 635 nm fluorescence, higher = more signal.
Chain of Pro-neuregulin-1, membrane-bound isoform (Homo sapiens) (Q02297 whole entry, looked up, the tested form may be a part, canonical isoform): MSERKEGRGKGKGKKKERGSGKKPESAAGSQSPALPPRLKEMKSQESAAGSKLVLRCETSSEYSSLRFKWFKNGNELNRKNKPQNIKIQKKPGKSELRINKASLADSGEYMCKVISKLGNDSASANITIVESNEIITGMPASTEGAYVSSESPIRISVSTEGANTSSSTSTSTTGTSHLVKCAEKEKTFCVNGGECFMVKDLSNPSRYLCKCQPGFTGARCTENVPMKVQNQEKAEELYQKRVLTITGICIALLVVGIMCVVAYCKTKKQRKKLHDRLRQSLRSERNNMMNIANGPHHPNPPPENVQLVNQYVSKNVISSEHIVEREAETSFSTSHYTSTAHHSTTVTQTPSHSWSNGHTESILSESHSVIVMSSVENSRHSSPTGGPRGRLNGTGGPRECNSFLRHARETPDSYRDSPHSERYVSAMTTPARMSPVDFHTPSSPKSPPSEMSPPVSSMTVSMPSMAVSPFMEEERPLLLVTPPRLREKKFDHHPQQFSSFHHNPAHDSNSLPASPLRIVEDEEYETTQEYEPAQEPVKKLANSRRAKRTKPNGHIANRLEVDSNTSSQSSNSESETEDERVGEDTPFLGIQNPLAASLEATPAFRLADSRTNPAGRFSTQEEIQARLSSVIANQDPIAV
Assay [7] relates to Neuregulin-1 EGF-like domain. Description: small molecules binding NRG1 EGF domain – biochemical, small-molecule microarray, 635 nm fluorescence, primary screen (AID 1081).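 Note: binding of the protein to compounds printed on small-molecule microarray slides.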 To be noted: higher = more signal.
Assay [8] is described as follows: FRG1 expression reporter modulators in myotubes – cell-based, C2C12 myotubes, firefly/Renilla luciferase, luminescence, FRG1 inhibition for FSHD, primary screen (AID 1084). To be noted: FRG1 promoter luciferase, higher = more signal, called active from +8 up or from −8 down.
Assay [9] can be described thus: small molecules captured by biotinylated probe aFST – biochemical, small-molecule microarray, fluorescence 635/667, stem cell growth factor project, primary screen (AID 1086).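 Note: score merges 667 nm fluorescence with signal-to-noise of each printed compound spot.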 The following applies: higher = more signal.
Assay [10] can be described thus: binders of probe aHhip on microarray, primary screen, stem cell growth factor project, biochemical, small-molecule microarray, fluorescence 635/667 (AID 1087).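 Note: score merges spot fluorescence at 667nm with spot signal to noise ratio.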 To be noted: higher = more signal.
Assay [11] concerns PRMT1 (protein arginine N-methyltransferase 1). Description: small molecules binding arginine methyltransferase PRMT1 – biochemical, small-molecule microarray, 635 nm fluorescence, primary screen (AID 1088).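 Note: binding of Prmt1 protein to compounds spotted on small-molecule microarray slides.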 To be noted: higher = more signal.
Assay [12] in a line: growth effects on S. cerevisiae YJM789 – YJM789 clinical isolate, OD600, 24 h, basal, primary screen (AID 1089).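 Note: growth of clinical yeast isolate S. cerevisiae YJM 789 seeded 1000 cells per well; test concentration not given here.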 The following applies: higher = more signal, called active from +8 up or from −8 down.
Assay [13] in a line: S. pombe growth modifiers, basal conditions – strain 972, OD600, 24 h, no modulator, primary screen (AID 1090).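 Note: basal condition with compound alone and no growth modifier present; test concentration not given here.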 To be noted: S. pombe 972 growth, higher = more signal, called active from +8 up or from −8 down.
Assay [14] in a line: budding yeast growth modifiers under rapamycin – strain BY4716, OD600, 96 h, primary screen (AID 1091). Note: test concentration not given here. To be noted: S. cerevisiae BY4716 + rapamycin, higher = more signal, called active from +8 up or from −8 down.
In assay [15] the target is Torsin-1A-interacting protein 2 (Homo sapiens) (UniProt Q8NFQ8). Description: small molecules binding lysate-expressed LULL1 – cell lysate, human LULL1 lysate, 635/667 nm fluorescence, primary screen (AID 1092).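 Note: probe is lysate of COS7 cells overexpressing human LULL1; score merges per-feature 667 nm fluorescence with signal-to-noise.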 The following applies: small-molecule microarray, hLULL1 lysate binding, 635 nm fluorescence; higher = more signal.
Chain of Torsin-1A-interacting protein 2 (Homo sapiens) (Q8NFQ8 whole entry, looked up): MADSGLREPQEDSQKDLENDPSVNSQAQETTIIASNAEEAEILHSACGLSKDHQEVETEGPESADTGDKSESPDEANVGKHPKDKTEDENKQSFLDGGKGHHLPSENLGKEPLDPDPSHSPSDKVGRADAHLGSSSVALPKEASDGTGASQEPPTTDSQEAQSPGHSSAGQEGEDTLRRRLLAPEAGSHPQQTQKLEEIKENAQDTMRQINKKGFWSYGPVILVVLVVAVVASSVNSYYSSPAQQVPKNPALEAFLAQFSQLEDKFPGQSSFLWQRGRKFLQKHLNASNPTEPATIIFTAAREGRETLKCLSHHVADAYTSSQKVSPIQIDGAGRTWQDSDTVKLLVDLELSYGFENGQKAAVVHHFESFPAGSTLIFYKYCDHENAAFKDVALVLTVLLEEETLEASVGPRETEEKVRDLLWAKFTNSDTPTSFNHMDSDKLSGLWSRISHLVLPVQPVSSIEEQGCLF
Assay [16] is described as follows: optical density change of DRC41 E. coli – strain DRC41, OD650, 24 h, E. coli filamentation project, primary screen (AID 1093).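 Note: MC1000 strain lacking acrAB efflux and sulA so SOS filamentation is blocked; test concentration not given here.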 To be noted: E. coli DRC41 growth, higher = more signal, called active from +8 up or from −8 down.
The nature of assay [17]: probe aLefty2 binding to arrayed compounds – biochemical, biotinylated probe, 635/667 nm fluorescence, primary screen (AID 1094).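 Note: score merges spot fluorescence near 667 nm with spot signal-to-noise ratio.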 To be noted: small-molecule microarray, higher = more signal.
Assay [18] has as its system Noggin (protein binding on small-molecule microarray). Kind of assay: small molecules binding Noggin protein – biochemical, 635/667 nm fluorescence, primary screen (AID 1095).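 Note: score merges 667 nm feature fluorescence with signal to noise over triplicate slides.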 To be noted: 635 nm fluorescence, higher = more signal.
Assay [19] has as its target Neurogenic locus notch homolog protein 3 (Homo sapiens) (UniProt Q9UM47). Kind of assay: small molecules binding NOTCH3 protein – biochemical, 635/667 nm fluorescence, primary screen (AID 1096). The following applies: small-molecule microarray, 635 nm fluorescence, higher = more signal.
Assay [20] can be described thus: probe aEGFR binding to arrayed compounds – biochemical, biotinylated probe, 635/667 nm fluorescence, primary screen (AID 1097).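 Note: probe is a biotinylated anti-EGFR antibody binding compounds printed on slides; score combines fluorescence near 667 nm and signal to noise of each spot.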 The following applies: small-molecule microarray, higher = more signal.

Chain of Neurogenic locus notch homolog protein 3 (Homo sapiens) (Q9UM47 whole entry, looked up): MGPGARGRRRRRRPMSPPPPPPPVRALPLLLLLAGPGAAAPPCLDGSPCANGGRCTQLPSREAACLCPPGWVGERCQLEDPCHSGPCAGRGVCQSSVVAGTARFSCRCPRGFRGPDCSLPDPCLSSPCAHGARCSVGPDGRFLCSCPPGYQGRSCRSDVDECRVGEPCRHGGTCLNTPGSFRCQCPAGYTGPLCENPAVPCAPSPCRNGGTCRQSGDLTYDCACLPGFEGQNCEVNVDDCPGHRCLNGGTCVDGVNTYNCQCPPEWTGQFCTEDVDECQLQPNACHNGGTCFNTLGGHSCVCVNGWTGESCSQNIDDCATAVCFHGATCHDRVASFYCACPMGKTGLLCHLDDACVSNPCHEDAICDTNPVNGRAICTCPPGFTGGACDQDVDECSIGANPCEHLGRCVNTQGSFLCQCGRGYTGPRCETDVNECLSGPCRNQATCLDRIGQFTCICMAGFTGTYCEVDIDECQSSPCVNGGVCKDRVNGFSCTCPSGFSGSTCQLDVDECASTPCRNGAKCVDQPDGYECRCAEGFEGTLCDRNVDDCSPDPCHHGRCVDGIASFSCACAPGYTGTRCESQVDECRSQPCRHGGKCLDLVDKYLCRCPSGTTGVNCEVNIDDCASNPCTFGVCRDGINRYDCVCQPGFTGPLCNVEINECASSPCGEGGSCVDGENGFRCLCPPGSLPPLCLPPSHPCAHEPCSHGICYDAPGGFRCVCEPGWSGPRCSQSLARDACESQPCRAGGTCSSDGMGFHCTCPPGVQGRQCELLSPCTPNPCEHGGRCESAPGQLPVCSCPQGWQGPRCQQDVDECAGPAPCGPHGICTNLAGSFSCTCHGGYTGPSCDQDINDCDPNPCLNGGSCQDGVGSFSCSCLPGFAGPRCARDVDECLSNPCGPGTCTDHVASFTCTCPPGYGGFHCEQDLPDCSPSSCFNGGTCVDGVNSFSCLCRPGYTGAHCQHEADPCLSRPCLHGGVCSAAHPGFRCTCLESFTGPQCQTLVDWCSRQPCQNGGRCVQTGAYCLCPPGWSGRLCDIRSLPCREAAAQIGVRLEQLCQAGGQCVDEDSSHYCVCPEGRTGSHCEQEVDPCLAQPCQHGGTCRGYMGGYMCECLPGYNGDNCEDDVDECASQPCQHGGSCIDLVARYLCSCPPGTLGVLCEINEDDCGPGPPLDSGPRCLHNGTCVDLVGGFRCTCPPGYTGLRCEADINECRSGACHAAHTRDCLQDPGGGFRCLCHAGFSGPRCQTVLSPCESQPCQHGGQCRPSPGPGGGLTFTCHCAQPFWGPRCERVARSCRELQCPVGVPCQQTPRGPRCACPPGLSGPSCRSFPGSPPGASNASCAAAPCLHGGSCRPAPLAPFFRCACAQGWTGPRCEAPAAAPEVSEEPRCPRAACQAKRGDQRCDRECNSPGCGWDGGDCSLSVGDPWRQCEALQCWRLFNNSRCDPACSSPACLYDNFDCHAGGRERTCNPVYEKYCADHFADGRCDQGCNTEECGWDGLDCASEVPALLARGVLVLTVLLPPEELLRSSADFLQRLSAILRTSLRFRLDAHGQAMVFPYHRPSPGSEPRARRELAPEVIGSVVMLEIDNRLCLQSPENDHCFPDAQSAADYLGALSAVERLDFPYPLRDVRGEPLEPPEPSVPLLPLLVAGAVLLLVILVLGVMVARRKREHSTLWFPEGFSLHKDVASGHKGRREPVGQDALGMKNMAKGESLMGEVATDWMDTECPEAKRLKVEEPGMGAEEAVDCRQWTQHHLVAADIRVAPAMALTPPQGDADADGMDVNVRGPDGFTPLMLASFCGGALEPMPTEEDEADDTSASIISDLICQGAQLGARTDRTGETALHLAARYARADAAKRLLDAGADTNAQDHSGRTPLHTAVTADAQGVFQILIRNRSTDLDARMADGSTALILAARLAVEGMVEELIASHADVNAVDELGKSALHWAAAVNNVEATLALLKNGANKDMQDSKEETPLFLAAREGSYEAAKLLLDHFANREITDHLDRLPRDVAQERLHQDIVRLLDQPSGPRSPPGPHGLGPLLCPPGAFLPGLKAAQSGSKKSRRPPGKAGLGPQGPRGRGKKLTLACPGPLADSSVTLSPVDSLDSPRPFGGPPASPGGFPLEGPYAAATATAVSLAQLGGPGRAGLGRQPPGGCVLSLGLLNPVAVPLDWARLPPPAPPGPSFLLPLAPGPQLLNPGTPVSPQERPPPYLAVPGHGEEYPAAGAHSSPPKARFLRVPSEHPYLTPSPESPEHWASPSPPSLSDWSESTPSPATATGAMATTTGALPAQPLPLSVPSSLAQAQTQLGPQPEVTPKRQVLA

For `COCCCNC(=O)[C@]1(CCC(=O)OC(C)(C)C)N=C(c2ccc(OCCCO)cc2)O[C@@H]1c1ccccc1CN=[N+]=[N-]`, the composite z-score amounted to 0.175 in assay [1]; 1.19 in [2]; 0.042 in [3]; 1.27 in [4]; 0.96 in assay [5]; 0.732 in assay [6]. The composite z-score in assay [7] was 1.41; in [9], 0.728; in assay [10] it was 0.107; in assay [11], 1.54; in assay [15], 2.92; in assay [17] it was 0.0894. Besides, the values for the composite z-score in assay [18], in assay [19] and in assay [20] were 0.33, 0.89 and -0.0315, respectively. The z-score in assay [8] is 4.82 (inactive); in [12], 0.15 (inactive); in assay [13], 0.556 (inactive); in assay [14], -0.78 (inactive); in assay [16] it was -0.613 (inactive).
For `C=C(CCCC)/C(=C/C[C@H](OC(C)=O)c1ccccc1OCCO)c1cc(C(=O)OC)ccc1OC`, the composite z-score is -0.198 in assay [1]; -0.268 in [2]; -0.134 in assay [3]; 0.339 in assay [4]; -0.264 in [5]; -0.35 in assay [6]. Also, the composite z-score in assay [7] is 0.48; in [9], -0.201; in assay [10], -0.134; in [11], -0.0836; in assay [15], 0.405; in assay [17] it was -0.171. Moreover, the results for the composite z-score in [18], in assay [19] and in assay [20] were -0.035, 0.212 and -0.126, respectively. Further, the z-score in [8] is -0.214 (inactive); in assay [12], 0.556 (inactive); in [13] it was -0.886 (inactive); in assay [14], -0.24 (inactive); in [16] it was 1.18 (inactive).
On to `COC(=O)C[C@H]1O[C@]2(C(=O)N(C)c3ccccc32)[C@@H](C)[C@@H]1[Si](C)(C)F`, for which the composite z-score is -0.54 in [1]; 0.109 in [2]; -0.131 in assay [3]; 0.626 in assay [4]; 0.423 in assay [5]; -0.133 in assay [6]. Further, the composite z-score is 0.346 in [7]; -0.0253 in assay [9]; 0.141 in assay [10]; 1.54 in assay [11]; 2.24 in assay [15]; -0.168 in assay [17]. For the same compound, the composite z-score in assay [18] was 1.86; in [19], 0.59; in assay [20], -0.132. Further, the z-score in [8] is -1.35 (inactive); in [12], -2.06 (inactive); in assay [13] it was -1.29 (inactive); in assay [14] it was -0.922 (inactive); in assay [16], 1.64 (inactive).
As to `COc1ccc(CCNC(=O)[C@@]2(Sc3ccc(C)cc3)CC(=O)N(C3Cc4ccccc4C3)[C@@H]2c2ccc(CO)cc2I)cc1`, the composite z-score in assay [1] was 0.538; in [2] it was 0.0778; in assay [3], -0.0558; in assay [4], -0.183; in assay [5], -0.813; in assay [6] it was 1.54. Further, the composite z-score is 0.948 in assay [7]; 0.0627 in assay [9]; 0.0854 in [10]; 0.789 in assay [11]; 1.99 in [15]; 0.119 in assay [17]. For the same compound, the composite z-score in assay [18] is -1.37; in assay [19] it was -0.0239; in [20] it was -0.172. Further, the z-score in [8] was -0.518 (inactive); in assay [12], 0.534 (inactive); in [13], -2.75 (inactive); in [14], 3.02 (inactive); in [16] it was 0.171 (inactive).
In the case of `C=CCNC(=O)[C@@H]1[C@H]2C(=O)O[C@H](c3ccccc3)[C@H](c3ccccc3)N2[C@H](c2ccccc2OCCO)[C@@]12C(=O)N(C(=O)OCCOC)c1ccccc12`, the composite z-score in assay [1] is 0.599; in assay [2], 0.603; in assay [3], -0.107; in [4], 0.73; in [5], 1.32; in [6], 0.848. Moreover, the composite z-score in assay [7] is 1.29; in [9], 0.562; in assay [10] it was 0.621; in assay [11], 1.54; in assay [15], 2.64; in assay [17] it was 0.0615. Besides, the composite z-score in assay [18] was 1.71; in assay [19], 0.884; in [20], -0.0381. The z-score was -0.0386 (inactive) in [8]; 2.86 (inactive) in [12]; 2.29 (inactive) in assay [13]; 7.26 (inactive) in [14]; -0.442 (inactive) in assay [16].

The record behind these values is PubChem BioAssay.
